Data from PMC8384837, “Expanding the binding specificity for RNA recognition by a PUF domain”.

Experiments:
Assay in all cases: yeast three-hybrid, YBZ-1, SC-Leu-His + 0.5 mM 3-AT, 4 days
Conditions in all cases: tags: N-Gal4 AD-HA kept; label: inside an RPR1-promoter hybrid RNA with tandem MS2 sites; ssRNA
PUM1 PUF domain R5-KAR = PUM1 PUF domain R5-KAR (Homo sapiens, UniProt Q14671 828-1176, C1007K;R1008A;Q1011R)
How it was run: (§1)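 Sequencing with Illumina followed PCR amplification of the repeat regions from transformants grown four days on SC-Leu (input) or SC-Leu-His + 0.5 mM 3-AT (selection). The transformants were strain YBZ-1 with a LexA–MS2 coat fusion and a HIS3 reporter, carrying Pumilio-1 PUF domain libraries and matching RNA elements. The interaction score is the log change in variant frequency from input to selection, computed in log2 with a pseudocount of 1 for absent variants.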

PUM1 PUF domain R5-KQS = PUM1 PUF domain R5-KQS (Homo sapiens, UniProt Q14671 828-1176, C1007K;R1008Q;Q1011S)
How it was run: as §1

PUM1 PUF domain R5-EWF = PUM1 PUF domain R5-EWF (Homo sapiens, UniProt Q14671 828-1176, C1007E;R1008W;Q1011F)
How it was run: as §1

PUM1 PUF domain R5-DQE = PUM1 PUF domain R5-DQE (Homo sapiens, UniProt Q14671 828-1176, C1007D;R1008Q;Q1011E)
How it was run: as §1

PUM1 PUF domain R6-KWL = target: T1, PUM1 PUF domain R6-KWL (Homo sapiens, UniProt Q14671 828-1176, N1043K;Y1044W;Q1047L)
T1 sequence: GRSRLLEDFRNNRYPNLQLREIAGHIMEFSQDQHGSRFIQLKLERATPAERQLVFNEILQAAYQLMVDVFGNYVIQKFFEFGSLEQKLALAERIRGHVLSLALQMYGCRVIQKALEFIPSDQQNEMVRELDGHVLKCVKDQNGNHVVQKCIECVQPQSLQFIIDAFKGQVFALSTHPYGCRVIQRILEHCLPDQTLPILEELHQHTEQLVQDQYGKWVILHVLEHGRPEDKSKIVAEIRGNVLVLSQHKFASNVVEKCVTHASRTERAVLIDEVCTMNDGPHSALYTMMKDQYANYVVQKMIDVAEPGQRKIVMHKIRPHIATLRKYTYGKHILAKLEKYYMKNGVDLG
How it was run: as §1

PUM1 PUF domain R7-DWE = PUM1 PUF domain R7-DWE (Homo sapiens, UniProt Q14671 828-1176, S1079D;N1080W)
How it was run: as §1

PUM1 PUF domain R8-VYR = PUM1 PUF domain R8-VYR (Homo sapiens, UniProt Q14671 828-1176, N1122V;Q1126R)
How it was run: as §1

PUM1 PUF domain R3-AFP = PUM1 PUF domain R3-AFP (Homo sapiens, UniProt Q14671 828-1176, C935A;R936F;Q939P)
How it was run: as §1

PUM1 PUF domain R8-HFM = PUM1 PUF domain R8-HFM (Homo sapiens, UniProt Q14671 828-1176, N1122H;Y1123F;Q1126M)
How it was run: as §1

PUM1 PUF domain R3-WFG = PUM1 PUF domain R3-WFG (Homo sapiens, UniProt Q14671 828-1176, C935W;R936F;Q939G)
How it was run: as §1

Sequence: GGCUAGAACUAGUGGAUCCCCCGGCGCCCGGCGGCUCGAGCCCGGGUAAGUGUCAAUAGUCUGCAUGCCGCCGGGCGCCAUGCCUGCAGGUCGACUCUAGAAAACAUG
- binding signal (PUM1 PUF domain R5-KAR): 4.29 log2 enrichment (interaction score)
- binding signal (PUM1 PUF domain R5-KQS): 3.98 log2 enrichment (interaction score)

Sequence: GGCUAGAACUAGUGGAUCCCCCGGCGCCCGGCGGCUCGAGCCCGGGUAAGUGUUAAUAGUCUGCAUGCCGCCGGGCGCCAUGCCUGCAGGUCGACUCUAGAAAACAUG
- binding signal (PUM1 PUF domain R5-KAR): 2.72 log2 enrichment (interaction score)
- binding signal (PUM1 PUF domain R5-EWF): 3.15 log2 enrichment (interaction score)

Sequence: GGCUAGAACUAGUGGAUCCCCCGGCGCCCGGCGGCUCGAGCCCGGGUAAGUGUGAAUAGUCUGCAUGCCGCCGGGCGCCAUGCCUGCAGGUCGACUCUAGAAAACAUG
- binding signal (PUM1 PUF domain R5-DQE): 3.83 log2 enrichment (interaction score)

Sequence: GGCUAGAACUAGUGGAUCCCCCGGCGCCCGGCGGCUCGAGCCCGGGUAAGUGUAAAUAGUCUGCAUGCCGCCGGGCGCCAUGCCUGCAGGUCGACUCUAGAAAACAUG
- binding signal (PUM1 PUF domain R6-KWL): 5.66 log2 enrichment (interaction score)
- binding signal (PUM1 PUF domain R7-DWE): 2.44 log2 enrichment (interaction score)
- binding signal (PUM1 PUF domain R5-KQS): 0.39 log2 enrichment (interaction score)
- binding signal (PUM1 PUF domain R8-VYR): 4.52 log2 enrichment (interaction score)
- binding signal (PUM1 PUF domain R3-AFP): 5.95 log2 enrichment (interaction score)

Sequence: GGCUAGAACUAGUGGAUCCCCCGGCGCCCGGCGGCUCGAGCCCGGGUAAGCGUAAAUAGUCUGCAUGCCGCCGGGCGCCAUGCCUGCAGGUCGACUCUAGAAAACAUG
- binding signal (PUM1 PUF domain R8-VYR): 5.17 log2 enrichment (interaction score)
- binding signal (PUM1 PUF domain R8-HFM): 2.95 log2 enrichment (interaction score)

Sequence: GGCUAGAACUAGUGGAUCCCCCGGCGCCCGGCGGCUCGAGCCCGGGUAAGUGUAAGUAGUCUGCAUGCCGCCGGGCGCCAUGCCUGCAGGUCGACUCUAGAAAACAUG
- binding signal (PUM1 PUF domain R3-WFG): 2.77 log2 enrichment (interaction score)

Sequence: GGCUAGAACUAGUGGAUCCCCCGGCGCCCGGCGGCUCGAGCCCGGGUAAGUGUAAUUAGUCUGCAUGCCGCCGGGCGCCAUGCCUGCAGGUCGACUCUAGAAAACAUG
- binding signal (PUM1 PUF domain R3-WFG): 2.57 log2 enrichment (interaction score)
